In PubChem BioAssay:
The source made the active and inactive calls.

System: XIP peptide (Xip251-270) binding
Test: XIP fragment 251-270 binding compounds – biochemical, small-molecule microarray, fluorescence 635/667 nm, 0.1 µg/mL protein, primary screen (AID 1182)
Settings: fluorescent protein binding, 635 nm, higher = more signal, called active from +8 up or from −8 down

Composite z-score, inactive:
COCCCN1C(=O)[C@@]2(c3ccc([N+](=O)[O-])cc3)CC(=O)N(CC34CC5CC(CC(C5)C3)C4)[C@@H]2c2ccc(CO)cc21 0.264
CO[C@H]1O[C@H](CO)[C@@H](OC(=O)Nc2ccccc2-c2ccccc2)[C@H](OC(=O)Nc2ccccc2)[C@H]1OC(=O)Nc1ccccc1 -0.249
COCCOC(=O)N1C(=O)[C@@]2(c3cc(C#CCC(C(=O)OC)C(=O)OC)ccc31)[C@H](C(=O)Nc1nc3ccccc3s1)[C@H]1C(=O)O[C@H](c3ccccc3)[C@H](c3ccccc3)N1[C@@H]2c1ccc(OCCO)cc1 1.7
O=C(NC1CC1)[C@@H]1c2ccccc2C(=O)N(Cc2cc(C(F)(F)F)cc(C(F)(F)F)c2)[C@H]1c1ccc(CO)cc1 0.684
CC(C)C[C@@H]1NC(=O)[C@@H]2C[C@H](C(=O)NCCCCCCNC(=O)CS)[C@H](c3cccc(OCCO)c3)N2C1=O 1.63
O=C1N(Cc2ccccc2)c2ccccc2C[C@@]12COC(c1ccc(OCCCO)cc1)=N2 1.45
CC(C)C(=C=CC[C@H](O)c1ccccc1OCCO)C[C@H](O)c1cc(Cl)cc(Cl)c1O 0.35
CCCC#C[Si](O[C@H](CC)c1cn(Cc2ccccc2)nn1)(C(C)C)C(C)C -0.249
OCCCC1=CC(c2ccc(CN3CCCC3)cc2)N(Cc2cccc(OC(F)(F)F)c2)CC1 (centres undefined) -0.113
